Test results as given in PubChem BioAssay (NCI).
The panel holds about 83,000 compounds, 20% with a hit somewhere; the sample as a whole holds those more often.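 48-hour exposure, single concentration, 96-well plates; percent growth endpoint where 0 means no net growth. Active: below 10.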 Unmarked numbers belong to inactive results. Activity calls are given as the source filed them.

What follows are compounds tested on A549/ATCC NSCLC (assay: NCI-60 one-dose screen, 48 h (100 = growth as untreated, 0 = no growth, -100 = all killed)). Details: 10 µM unless noted.

For `CN1CCN(Cc2ccc(NC(=O)c3cncc(C#Cc4cnc5ccc(NCCCO)nn45)c3)cc2C(F)(F)F)CC1`, which growth is on record?
The growth was 5.6% (active).

`COC(=O)c1[nH]nc2c1C1(C(=O)N(C)c3ccccc31)C(C#N)=C(N)O2` (centres undefined) was tested. Which growth did it give?
The growth was 101%.

Which growth does the source give for `O=C(Cn1cc(-c2ccccc2)nn1)Nc1nc(-c2ccc(Cl)cc2)cs1` here?
Its growth is 103%.

With `COc1cc(OC)c(S(N)(=O)=O)cc1C(C)=O` as the compound, how does the growth read?
Its growth is 104%.

How did the growth turn out when `COc1ccccc1N1CCN(C2=CC(=O)C(C)=C(C)C2=O)CC1` was run?
The growth was 102%.

Which growth does the source give for `NC(N)=Nc1ccc(Oc2cccc(Nc3ccc(Br)c(C(F)(F)F)c3)c2)cn1` here?
Its growth is -23.9% (active).

`Cn1ccnc1C(=O)/C=C/c1ccc(CNC(=O)c2ccc(F)cc2)cc1` was tested. Which growth did it give?
The growth was 27.6%.

How did the growth turn out when `Cc1c(Cl)cccc1S(=O)(=O)Nc1ccc2c(c1)C(=O)N(C1CCC(=O)NC1=O)C2=O` (centres undefined) was run?
Its growth is 104%.

How did the growth turn out when `NS(=O)(=O)c1ccc(-n2cc(-c3cccc(NC(=O)c4ccc(N5CCOCC5)c(C(F)(F)F)c4)c3)nn2)cc1` was run?
The growth was 53.5%.

`Nc1ncc(-c2ccc3ncnc(N4CCc5cc(F)c(F)cc54)c3c2)cn1` was tested. Which growth did it give?
The growth was 15.6%.

Which growth does the source give for `COc1c(N2CC3CCCNC3C2)c(F)cc2c(=O)c(C(=O)N/N=C/c3ccc(Br)cc3)cn(C3CC3)c12` (centres undefined) here?
Its growth is 83.1%.

How did the growth turn out when `O=C(NNc1nc2cc(F)c(F)cc2n2c(CN3CC4CNCC4C3)ccc12)c1ncccn1` (centres undefined) was run?
Its growth is 15.2%.

With `COc1ccc(/C=C(\C#N)C(=O)N2c3ccccc3Sc3ccc(SC)cc32)cc1F` as the compound, how does the growth read?
The growth was 85.7%.

With `Cc1ccc(NC(=O)CNc2cc(C(N)=O)cc(F)c2C)c(Cl)c1` as the compound, how does the growth read?
The growth was 91.9%.
